GALC G270D act: raises human GALC G270D mutant activity in cells; AID 1159614; hit rate 0.1% among 45,000; 145M-Twi-hGALC-G270D cells (Twitcher mouse brain line with human GALC G270D), HMU-beta-Gal fluorescence, 48 h; P54803; Potency, µM (series often up to 57.5 µM), actives largely listed as activators; further: nearly all actives have a fitted effect of over 65% in size
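Mutant human GALC (G270D), stably expressed in a Twitcher mouse brain cell line lacking endogenous GALC, is measured in live-treated cells via 6-hexadecanoylamino-4-methylumbelliferyl-β-galactoside hydrolysis (0.1 mM final, pH 5.2) with fluorescent detection.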
PMP22 txn prim: modulates PMP22 transcription in S16 Schwann cells. hit rate 2% among 43,000. Potency, µM (titrated, usually from 57.5 µM), most hits filed as inhibitors. S16 Pmp22-F2sN Schwann cells, FLuc/NLuc coincidence luminescence, 24 h; active means clear falling dose curves in both reporters; inconclusive means both reporters move, but less clearly or upward; inactive means either reporter flat; the % is the NLuc reporter signal
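S16 Schwann cells carrying FLuc/NLuc coincidence reporter in the Pmp22 3' UTR treated with compound 24 h at 37C; FLuc then NLuc luminescence read sequentially by dual-luciferase reagents.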
S16 F2sN tox: cytotoxicity in S16 Pmp22-F2sN Schwann cells; S16 Pmp22-F2sN Schwann cells viability, CellTiter-Glo, 24 h; Potency, µM (doses to about 57.5 µM), actives largely listed as cytotoxic; hit rate 0.48% among 43,000; AID 1508642; further: nearly all actives have a fitted effect of over 65% in size
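CellTiter-Glo counter-screen, qHTS, 1536-well. Cells: S16(c9) Pmp22-F2sN, 500-1,000/well in DMEM + 10% FBS. Cpd 23 nL pin transfer, 24 h, 37C/5% CO2. Read: luminescence, CCD imager.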
mTORC1 inh: reduces mTORC1 signaling in Tsc2 and p53 null MEF cells; Tsc2-/- p53-/- MEF, phospho-rpS6 immunofluorescence/PI, 24 h; Potency, µM (doses to about 38.3 µM), usual class: inhibitors; hit rate 0.78% among 44,000; AID 493208; further: nearly all actives have a fitted effect of over 50% in size
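Compounds act on Tsc2-/-, p53-/- fibroblasts carrying an empty vector for 24 h before fixation and dual staining for phospho-S6 and DNA (propidium iodide). Values are percentages of cells above a rapamycin-defined pS6/PI threshold.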
NTMT1 inhibitor: NTMT1 methyltransferase inhibition. hit rate 2.5% among 59,000. NTMT1 MTase-Glo SAH luminescence, purified enzyme. AID 1645870. Potency, µM (series often up to 114 µM), hits mostly inhibitors; further: nearly all actives have a fitted effect of over 65% in size
Target sequence (Q9BV86 whole entry, looked up): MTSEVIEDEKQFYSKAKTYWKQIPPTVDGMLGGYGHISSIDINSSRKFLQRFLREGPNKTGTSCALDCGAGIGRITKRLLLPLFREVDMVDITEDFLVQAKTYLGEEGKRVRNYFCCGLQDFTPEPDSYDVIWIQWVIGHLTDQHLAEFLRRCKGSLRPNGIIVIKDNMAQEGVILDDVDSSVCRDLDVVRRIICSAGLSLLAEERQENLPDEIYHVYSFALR
OvCa metastasis: inhibitors of ovarian cancer cell adhesion and invasion in omental model; SKOV3ip1-GFP adhesion/invasion on 3D omental model, fluorescence; Potency, µM (highest dose often 45.8 µM), most hits filed as inhibitors; hit rate 0.1% among 46,000; AID 1963576; further: nearly all actives have a fitted effect of over 65% in size
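qHTS, 4-pt dose (0.36-46 umol/L); SKOV3ip1-GFP, 1,200 cells/well, no FBS; primary omental fibroblast/mesothelial co-culture 48 h pre-grown; 2 h RT + 16 h 37 C; PBS wash, 4% PFA; GFP count 488/509 nm.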
NLuc sat counter: NanoLuc enzyme inhibition artifact for PMP22 screen | shares compounds with PMP22 txn prim | Secreted NLuc enzyme (filtered S16 cell medium), Nano-Glo luminescence | Potency, µM (highest dose often 57.5 µM), most hits filed as inhibitors | hit rate 4% among 690 | AID 1508638
NLuc Km ctr: NanoLuc inhibition at Km substrate, PMP22 artifact check; secreted NLuc enzyme, coelenterazine luminescence, Km conditions; Potency, µM (titrated, usually from 57.5 µM), actives largely listed as inhibitors; shares compounds with PMP22 txn prim; hit rate 5% among 690
FLuc ctr PMP22: counter-screen for PMP22 expression modulators: firefly luciferase inhibition; shares compounds with PMP22 txn prim; purified P. pyralis FLuc, luminescence, 10 min; Potency, µM (top dose mostly 57.5 µM), most hits filed as inhibitors; 690 tested, under 10 active
Target sequence (P08659 whole entry, looked up): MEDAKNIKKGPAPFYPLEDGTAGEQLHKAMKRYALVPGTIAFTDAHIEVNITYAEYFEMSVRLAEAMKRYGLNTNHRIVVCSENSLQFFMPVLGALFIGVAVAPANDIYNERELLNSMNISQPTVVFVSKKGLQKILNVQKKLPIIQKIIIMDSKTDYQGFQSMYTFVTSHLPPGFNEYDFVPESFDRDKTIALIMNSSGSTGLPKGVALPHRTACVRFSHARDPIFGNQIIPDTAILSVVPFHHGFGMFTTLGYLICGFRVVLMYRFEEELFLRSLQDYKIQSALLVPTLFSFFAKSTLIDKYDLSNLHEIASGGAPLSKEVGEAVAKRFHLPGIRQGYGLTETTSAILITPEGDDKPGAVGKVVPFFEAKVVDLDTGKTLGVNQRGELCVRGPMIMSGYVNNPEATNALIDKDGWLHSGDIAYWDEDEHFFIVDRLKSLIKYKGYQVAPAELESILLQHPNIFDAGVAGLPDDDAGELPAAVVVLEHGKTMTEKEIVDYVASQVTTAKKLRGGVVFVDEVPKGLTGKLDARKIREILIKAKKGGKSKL
S16 viab conf: confirmation of cytotoxicity in S16 Pmp22-F2sN Schwann cells (luciferase reporters placed in the Pmp22 gene); shares compounds with PMP22 txn prim; Potency, µM (top dose mostly 57.5 µM), usual class: cytotoxic; hit rate 7% among 690; S16 Schwann cells viability, CellTiter-Glo ATP luminescence, 24 h
PMP22 txn cnf: confirmation of modulators of PMP22 gene transcription in S16 cells; shares compounds with PMP22 txn prim; S16 Schwann cells Pmp22-F2sN, dual luciferase, 24 h; Potency, µM (top dose mostly 57.5 µM), usual class: inhibitors; hit rate 22% among 690; AID 1508646; active means clear falling dose curves in both reporters; inconclusive means both reporters move, but less clearly or upward; inactive means either reporter flat; the % is the FLuc reporter signal
PMP22 HiBiT cnf: confirmation of modulators of rat PMP22 protein expression. shares compounds with PMP22 txn prim. S16 Schwann cells Pmp22-HiBiT, luminescence, 48 h. Potency, µM (titrated, usually from 27.9 µM), most hits filed as inhibitors. 95 tested, under 10 active
A number is an active result; . = inactive; ? = inconclusive; / = not tested or not shown; [ ] = dose if it differs, or a comment. Sampled rows, rich in hits. Any-hit rate of the full collection: about 3.6%. Unless noted, the call rests on the fitted dose curve; in most records, active means well fitted curve in the direction sought with a large enough effect; inconclusive means small, poorly fitted or top-dose-only effect, or another doubt; inactive means no such curve, though single readings can be large; an effect the other way counts as inactive or inconclusive.

SMILES	GALC G270D act	PMP22 txn prim	S16 F2sN tox	mTORC1 inh	NTMT1 inhibitor	OvCa metastasis	NLuc sat counter	NLuc Km ctr	FLuc ctr PMP22	S16 viab conf	PMP22 txn cnf	others
Cc1ccc(NS(=O)(=O)c2cc3c(cc2-c2ccsc2)NC(=O)CO3)cc1C	/	/	/	/	.	/	/	/	/	/	/
Cn1c(=O)c2cc(C(=O)NCCCN3CCN(c4ccc(F)cc4)CC3)sc2c2ccccc21	.	19µM	.	.	.	.	?	.	.	34µM	?
C[C@@H](c1ccccc1)N(C(N)=NC#N)c1cccc2ncccc12	/	/	/	/	.	/	/	/	/	/	/
Cc1cccc(C)c1NC(=O)CSc1nc(-c2cccs2)cc(C(F)(F)F)n1	.	.	.	?	.	.	/	/	/	/	/
Cc1ccc(Cl)cc1N1CCN(c2ncnc3onc(-c4ccc(F)cc4)c23)CC1	.	.	.	.	.	.	/	/	/	/	/
CCOc1cc(CNc2ccc(O)cc2)cc(Br)c1OCc1ccccc1	.	8.5µM	?	.	?	.	?	?	.	.	15µM	PMP22 HiBiT cnf=.
CCCCCNC(=O)N1CCC(CN(Cc2ccc(Cl)cc2)Cc2ccc([N+](=O)[O-])s2)C1 (stereo not given)	/	/	/	/	.	.	/	/	/	/	/
CCOc1cc(CNCCSc2nnnn2C)ccc1OCc1ccc(Cl)cc1Cl	.	?	?	?	.	?	/	/	/	/	/
Cc1ccc(/C=C/c2onc(C)c2S(=O)(=O)N2CCC(C(=O)Nc3cccc(C#N)c3)CC2)cc1	.	12µM	.	.	.	.	.	.	.	.	.
Cc1cc2c(s1)c1cnn(Cc3c(Cl)cccc3Cl)c(=O)c1n2C	/	/	/	/	.	/	/	/	/	/	/
Cc1ccc(NC(=O)CSc2nc(-c3ccco3)cc(C(F)(F)F)n2)cc1	.	2.15µM	.	?	.	.	.	.	.	.	.
CCOc1ccc(OCC)c(NC(=O)c2nnn(CC(=O)Nc3cc(Cl)ccc3OC)c2N)c1	.	11µM	.	.	.	?	.	.	.	?	14µM
CCCO[C@@H]1O[C@H](CO)[C@@H](O)[C@H](O)[C@H]1O[C@@H]1OC[C@@H](O)[C@H](O)[C@H]1O	/	/	/	/	.	/	/	/	/	/	/
CC1(C)C2CC=C(COC3OC(COC4OCC(O)(CO)C4O)C(O)C(O)C3O)C1C2 (stereo not given)	/	/	/	/	.	/	/	/	/	/	/
COc1cccc(CNC(=O)c2cc3ccc4cccnc4c3[nH]2)c1	.	.	.	.	.	.	/	/	/	/	/
CC1=Nc2cc(C(=O)NC3CCCCC3)ccc2Sc2ccc(Cl)cc21	.	6.05µM	.	?	.	.	.	.	.	.	8.68µM
Cn1nnnc1SCCCNCc1cccc(OCc2ccccc2)c1	.	20µM	.	.	?	.	.	.	.	.	.
CCOc1cc(CNc2ccc(O)cc2)ccc1OCc1ccc(Cl)cc1	.	7.8µM	?	?	?	.	17µM	19µM	?	.	.
Cc1ccc(Cl)cc1NC(=O)Cn1c(=O)cc(C)c2c(C)nn(C)c21	.	18.9µM	.	.	.	.	.	.	.	.	.
CCc1ccccc1Nc1nn2c(=O)c3ccc(C(=O)NCc4ccc(C)cc4)cc3nc2s1	.	?	.	.	.	.	/	/	/	/	/
O=S(=O)(c1ccc(Cl)cc1)N1CCC(c2ccncc2)CC1	.	.	.	.	.	.	/	/	/	/	/
CCOC(=O)c1c(-c2ccccc2)oc2ccc(OCc3cccc(Br)c3)cc12	.	.	.	.	.	.	/	/	/	/	/
CCS(=O)c1nc(-c2cccc(OCc3ccccc3)c2)cc(C(F)(F)F)n1 (stereo not given)	/	/	/	/	.	/	/	/	/	/	/
Cc1ccc(-c2ccc(=O)n(CC(=O)N(C)C(C)C(C)C)n2)cc1 (stereo not given)	/	/	/	/	.	/	/	/	/	/	/
CCOCCCNC(=O)c1ccc(-n2c(-c3ccccc3)cc3c2CCC(C)C3)cc1 (stereo not given)	.	18µM	.	?	.	.	.	.	.	.	?	PMP22 HiBiT cnf=.
SMILES	GALC G270D act	PMP22 txn prim	S16 F2sN tox	mTORC1 inh	NTMT1 inhibitor	OvCa metastasis	NLuc sat counter	NLuc Km ctr	FLuc ctr PMP22	S16 viab conf	PMP22 txn cnf	others
Cn1cc(C(=O)NCc2ccccc2)c(=O)c2cc(S(=O)(=O)N3CCOCC3)ccc21	.	.	.	.	.	.	/	/	/	/	/
CCOc1ccc(C(=O)Nc2ccc3nc(SCCOc4ccccc4)sc3c2)cc1	.	11µM	.	.	.	.	.	.	.	.	.
CCOc1ccc(NC(=O)CN2CCN(S(=O)(=O)c3ccc(OC)cc3)CC2)cc1	.	.	.	.	.	.	/	/	/	/	/
CCCSc1ncc(Cl)c(C(=O)Nc2sc3c(c2C(=O)NCC)CCCC3)n1	.	5.15µM	.	.	.	.	.	.	.	.	?
CCCC1=Nc2cc(C(=O)NC3CCCC3)ccc2Sc2ccc(C)cc21	.	3.65µM	.	.	?	.	.	.	.	.	4.44µM
COc1ccc(-c2onc(C)c2C)cc1S(=O)(=O)Nc1cc(Cl)ccc1C	.	?	.	.	.	.	?	?	.	.	?

Screening results (PubChem BioAssay)
